In PubChem BioAssay (Tox21) one finds Potency and outcome data, which are given here for six compounds.

Test [1] addresses Progesterone receptor (Homo sapiens) (UniProt P06401). Kind of test: qHTS assay to identify small molecule agonists of the progesterone receptor (PR) signaling pathway (AID 1346784; calls by dose curve; further: nearly all actives have a fitted effect of over 30% in size). The method, boiled down:
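The screen uses PR-UAS-bla HEK 293T cells in charcoal-stripped serum (2%). Compounds are applied for 16 hr at 37C after a 6 hr pre-incubation, and reporter activity is detected with a FRET beta-lactamase substrate after 2 hr at room temperature.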

Test [2] shares this target. Kind of test: qHTS assay to identify small molecule antagonists of the progesterone receptor (PR) signaling pathway (AID 1346795; active means well fitted inhibition curve with a large enough effect in the signal ratio in the repeat runs, not every such curve was filed as active; the % refers to the signal ratio). The method, boiled down: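 After 6 hr plating at 37C in 2% stripped-serum medium, PR-UAS-bla HEK293T cells got compounds, then 1 nM R5020. Sixteen hours later, LiveBLAzer substrate was applied for 2 hr at room temperature and fluorescence was recorded.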

The nature of test [3]: qHTS assay to identify small molecule antagonists of the progesterone receptor (PR) signaling pathway - cell viability counter screen (AID 1346798). Further: series mostly up to about 92 µM; nearly all actives have a fitted effect of over 50% in size. The method, boiled down: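 Viability was determined by ATP-based luminescence (CellTiter-Glo) in PR-UAS-bla HEK293T cells cultured in 2% charcoal-stripped serum and incubated 16 hr with compounds under R5020 stimulation.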
Test [4] in a line: qHTS assay to identify small molecule agonists of the progesterone receptor (PR) signaling pathway - cell viability counter screen (AID 1346799; calls by dose curve; further: nearly all actives have a fitted effect of over 45% in size). Summed up: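 Viability was scored by ATP luminescence (CellTiter-Glo, 30 min, room temperature) in the same wells used for the reporter readout, after 16 hr compound exposure of PR-UAS-bla HEK293T cells.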
The nature of test [5]: qHTS assay to identify small molecule antagonists of the TGF-beta/Smad signaling pathway - cell viability counter screen (AID 1346824). Further: nearly all actives have a fitted effect of over 50% in size. The method, boiled down:
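Cytotoxicity counter-screen run in the same wells as the beta-lactamase Smad reporter read: CellTiter-Glo luminescence after 30 min at room temperature. HEK 293T SBE-bla cells had 5 hr compound exposure at 37 C with TGF-beta1 (0.25 ng/mL stock).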

The nature of test [6]: qHTS assay to identify small molecule agonists of the TGF-beta/Smad signaling pathway - cell viability counter screen (AID 1346829). Further: top concentration of the series differs between compounds; nearly all actives have a fitted effect of over 45% in size. The method, boiled down: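 CellTiter-Glo luminescence readout; SBE-bla HEK 293T cells, overnight plating, compound 5 hr at 37 C/5% CO2, then bla substrate 2 hr RT, then CellTiter-Glo 30 min RT.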
Test [7] can be described thus: qHTS assay to identify small molecule agonists of the TGF-beta/Smad signaling pathway (AID 1346859; active means well fitted activation curve with a large enough effect in the signal ratio in the repeat runs, not every such curve was filed as active; the % refers to the signal ratio; further: series mostly up to about 77 µM). Summed up: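 Dual-wavelength fluorescence (460/530 nm emission) quantified beta-lactamase expression under the Smad binding element in HEK 293T cells following 5 hr compound treatment at 37 C.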
Test [8] in a line: Human pregnane X receptor (PXR) small molecule agonists, qHTS cell viability counter screen (AID 1346977). Further: nearly all actives have a fitted effect of over 50% in size. The method, boiled down: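 HepG2 cells stably carrying the PXR-Luc reporter are cultured with 5% charcoal-stripped FBS and treated with compounds for 24hr. CellTiter-Fluor is added at 23hr and fluorescence is read after 1hr.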
Test [9] in a line: Caspase-3/7 induction in HepG2 cells by small molecules, qHTS assay (AID 1346978). Further: nearly all actives have a fitted effect of over 15% in size. Summed up:
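Caspase-3/7 induction was measured by Caspase-Glo 3/7 luminescence (30 min, room temperature) after a 17 hr compound exposure of wild-type HepG2 cells seeded at 2,000 per well and pre-incubated 5 hr.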

Test [10] can be described thus: Caspase-3/7 induction in CHO-K1 cells by small molecules, qHTS cell viability counter screen (AID 1346979). Further: nearly all actives have a fitted effect of over 35% in size. Summed up:
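Seeding: 1,500 CHO-K1 cells/well. Rest: 5hr, 37C. Treatment: compounds in DMSO, 16hr. Read: CellTiter-Fluor, 1hr, fluorescence.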

Test [11] can be described thus: Caspase-3/7 induction in CHO-K1 cells by small molecules, qHTS assay (AID 1346980). Further: nearly all actives have a fitted effect of over 15% in size. The method, boiled down:
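Luminescent Caspase-Glo 3/7 read (30min, room temperature) quantified apoptosis induction. Cells were wild-type CHO-K1, treated with compound for 17hr at 37 C and 5% CO2.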

Test [12] in a line: Caspase-3/7 induction in HepG2 cells by small molecules, qHTS cell viability counter screen (AID 1346981). Further: series mostly up to about 92 µM; nearly all actives have a fitted effect of over 30% in size. Summed up: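 Counter screen for cytotoxicity: HepG2 exposed 16 hr to compounds, then CellTiter-Fluor viability signal (fluorescence, 1 hr reagent incubation).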
The target of test [13] is Nuclear receptor subfamily 1 group I member 2 (Homo sapiens) (UniProt O75469). The test can be described thus: Human pregnane X receptor (PXR) small molecule agonists, qHTS assay (AID 1346982). Further: nearly all actives have a fitted effect of over 35% in size. Further: potency means the concentration at half of the fitted maximal effect. Summed up:
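Luminescence (ONE-Glo, 30 min RT) after 24 hr compound exposure of PXR-Luc HepG2 cells; cells rested 5 hr post-plating in 5% charcoal-stripped FBS medium.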

Test [14] concerns the target Cytochrome P450 2C19 (Homo sapiens) (UniProt P33261). The test can be described thus: Cytochrome P450 Family 2 Subfamily C Member 19 (CYP2C19) small molecule antagonists: luciferase reporter qHTS assay (AID 1671197). Further: nearly all actives have a fitted effect of over 65% in size. Further: potency means the concentration at half of the fitted maximal effect. The method, boiled down: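 Enzyme-substrate mix with proluciferin substrate (P450-Glo CYP2C19 system) preincubated with compounds 10 min at room temperature; NADPH regeneration solution added, 37C for 1 h; detection reagent stops reaction, luminescence read after 20 min. Ketoconazole positive control.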

The target of test [15] is Thyrotropin-releasing hormone receptor (Homo sapiens) (UniProt P34981). Kind of test: qHTS assay to identify small molecule antagonists of the thyrotropin-releasing hormone receptor (TRHR) signaling pathway (AID 1346877; active means well fitted inhibition curve with a large enough effect in the repeat runs, not every such curve was filed as active; further: series mostly up to about 51 µM). Summed up: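 In this cell-based calcium flux format, HEK293 cells expressing TRHR received test compound for 5 min before the agonist TRH (1 nM final). Dye loading lasted 2 h at 37 °C.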

The target is the same in test [16]. Kind of test: qHTS assay to identify small molecule agonists of the thyrotropin-releasing hormone receptor (TRHR) signaling pathway (AID 1346891; calls by dose curve; further: series mostly up to about 58 µM). Summed up: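 Kinetic fluorescence (3 min, 1 s intervals) reported intracellular calcium after compound transfer onto TRHR-Hek293 cells pre-loaded with dye for 2 h at 37 °C.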
The target of test [17] is Cytochrome P450 2D6 (Homo sapiens) (UniProt P10635). Kind of test: Cytochrome P450 Family 2 Subfamily D Member 6 (CYP2D6) small molecule antagonists: luciferase reporter qHTS assay (AID 1671196). Further: nearly all actives have a fitted effect of over 50% in size. Further: potency means the concentration at half of the fitted maximal effect. The method, boiled down: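 Inhibition of CYP2D6 was gauged by loss of luminescence, since light produced tracks the luciferin generated from a proluciferin substrate. A 10 min room-temperature preincubation preceded 1 h NADPH-supported turnover.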

Structures are written as SMILES. Where “and” joins values, the source holds several entries; their conditions need not be identical. Equal entries are not always repeated. Inconclusive results are not listed. Some compounds were tested as several samples or in several runs, with calls that do not always agree. Calls of active or inactive are those of the source. Unless noted, the call rests on the fitted dose curve; in most records, active means well fitted curve in the direction sought with a large enough effect in the repeat runs; inconclusive means weak or mixed curves; inactive means no such curve, though single readings can be large; an effect the other way counts as inactive or inconclusive.

Chain of Thyrotropin-releasing hormone receptor (Homo sapiens) (P34981 whole entry, looked up): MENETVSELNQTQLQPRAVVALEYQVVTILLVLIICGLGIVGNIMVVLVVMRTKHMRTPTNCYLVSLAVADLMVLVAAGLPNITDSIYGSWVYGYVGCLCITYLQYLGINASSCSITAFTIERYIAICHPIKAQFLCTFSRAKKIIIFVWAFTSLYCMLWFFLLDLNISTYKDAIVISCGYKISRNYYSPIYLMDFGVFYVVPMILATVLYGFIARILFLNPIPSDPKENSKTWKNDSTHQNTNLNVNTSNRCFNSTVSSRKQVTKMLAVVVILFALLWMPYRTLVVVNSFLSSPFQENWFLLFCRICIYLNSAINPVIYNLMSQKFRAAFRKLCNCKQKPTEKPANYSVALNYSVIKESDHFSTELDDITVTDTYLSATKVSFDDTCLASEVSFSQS
Chain of Cytochrome P450 2D6 (Homo sapiens) (P10635 whole entry, looked up): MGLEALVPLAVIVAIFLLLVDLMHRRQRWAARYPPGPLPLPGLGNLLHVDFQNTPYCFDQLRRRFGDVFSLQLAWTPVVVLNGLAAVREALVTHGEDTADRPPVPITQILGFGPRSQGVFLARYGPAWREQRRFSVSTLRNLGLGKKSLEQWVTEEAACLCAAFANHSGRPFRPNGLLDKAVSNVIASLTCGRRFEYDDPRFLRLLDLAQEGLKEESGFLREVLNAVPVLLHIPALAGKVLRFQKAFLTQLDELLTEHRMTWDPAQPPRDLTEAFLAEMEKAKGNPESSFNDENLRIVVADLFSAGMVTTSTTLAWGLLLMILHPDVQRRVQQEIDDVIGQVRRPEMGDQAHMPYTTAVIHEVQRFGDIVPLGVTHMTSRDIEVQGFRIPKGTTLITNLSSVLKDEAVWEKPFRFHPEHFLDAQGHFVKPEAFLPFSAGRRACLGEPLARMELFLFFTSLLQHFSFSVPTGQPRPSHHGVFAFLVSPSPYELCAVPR
Chain of Cytochrome P450 2C19 (Homo sapiens) (P33261 whole entry, looked up): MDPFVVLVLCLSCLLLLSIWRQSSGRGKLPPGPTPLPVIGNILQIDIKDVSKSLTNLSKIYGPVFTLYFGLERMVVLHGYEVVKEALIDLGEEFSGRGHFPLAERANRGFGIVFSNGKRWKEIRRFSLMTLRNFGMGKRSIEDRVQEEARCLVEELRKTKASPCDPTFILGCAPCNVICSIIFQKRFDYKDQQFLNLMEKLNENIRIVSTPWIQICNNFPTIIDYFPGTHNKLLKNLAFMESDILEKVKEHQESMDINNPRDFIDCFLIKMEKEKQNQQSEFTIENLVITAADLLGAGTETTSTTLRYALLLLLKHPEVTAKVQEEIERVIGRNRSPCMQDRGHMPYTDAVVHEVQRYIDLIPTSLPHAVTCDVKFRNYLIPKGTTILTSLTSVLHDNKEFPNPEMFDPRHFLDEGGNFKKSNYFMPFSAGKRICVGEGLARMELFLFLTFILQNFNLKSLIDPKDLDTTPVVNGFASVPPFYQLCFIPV
Chain of Nuclear receptor subfamily 1 group I member 2 (Homo sapiens) (O75469 whole entry, looked up): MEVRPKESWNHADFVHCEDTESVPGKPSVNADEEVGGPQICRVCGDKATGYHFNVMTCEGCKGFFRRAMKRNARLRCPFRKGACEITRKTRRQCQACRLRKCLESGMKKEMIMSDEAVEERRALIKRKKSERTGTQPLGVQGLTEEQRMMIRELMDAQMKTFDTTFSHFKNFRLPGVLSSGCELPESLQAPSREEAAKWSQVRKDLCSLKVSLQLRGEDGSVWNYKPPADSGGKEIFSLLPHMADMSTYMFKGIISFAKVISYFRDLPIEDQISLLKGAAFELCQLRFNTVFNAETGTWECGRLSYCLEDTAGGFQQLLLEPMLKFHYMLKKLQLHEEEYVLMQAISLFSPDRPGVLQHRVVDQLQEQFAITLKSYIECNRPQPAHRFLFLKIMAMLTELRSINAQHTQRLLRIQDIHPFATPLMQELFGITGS
Chain of Progesterone receptor (Homo sapiens) (P06401 whole entry, looked up): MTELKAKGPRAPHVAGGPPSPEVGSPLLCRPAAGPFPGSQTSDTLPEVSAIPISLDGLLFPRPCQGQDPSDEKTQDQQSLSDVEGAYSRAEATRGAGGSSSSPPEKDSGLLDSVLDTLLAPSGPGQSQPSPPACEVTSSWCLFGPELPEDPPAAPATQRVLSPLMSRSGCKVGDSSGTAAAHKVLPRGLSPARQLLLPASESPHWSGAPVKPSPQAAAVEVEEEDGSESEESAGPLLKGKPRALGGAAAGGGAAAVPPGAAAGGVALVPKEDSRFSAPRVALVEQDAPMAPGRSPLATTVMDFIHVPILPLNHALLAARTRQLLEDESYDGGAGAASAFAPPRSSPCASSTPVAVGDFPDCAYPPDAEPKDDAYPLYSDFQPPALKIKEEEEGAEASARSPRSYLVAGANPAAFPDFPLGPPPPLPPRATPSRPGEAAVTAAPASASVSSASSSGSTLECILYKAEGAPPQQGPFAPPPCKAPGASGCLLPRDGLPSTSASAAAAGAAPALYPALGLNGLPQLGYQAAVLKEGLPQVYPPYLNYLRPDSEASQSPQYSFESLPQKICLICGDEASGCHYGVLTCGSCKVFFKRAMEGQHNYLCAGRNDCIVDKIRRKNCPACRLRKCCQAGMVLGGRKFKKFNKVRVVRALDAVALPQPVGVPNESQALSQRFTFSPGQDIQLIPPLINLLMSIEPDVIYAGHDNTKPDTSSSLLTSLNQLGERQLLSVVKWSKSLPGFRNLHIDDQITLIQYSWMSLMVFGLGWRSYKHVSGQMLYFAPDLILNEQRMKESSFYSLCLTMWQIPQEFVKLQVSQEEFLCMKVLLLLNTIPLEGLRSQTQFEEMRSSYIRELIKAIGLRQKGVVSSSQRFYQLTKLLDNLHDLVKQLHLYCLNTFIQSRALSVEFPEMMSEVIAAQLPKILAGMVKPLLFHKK

`Nc1cccc(N)n1`: the Potency result in test [1], in test [2], in test [3], in [4], in test [5] and in [6] was “inactive” throughout. Further, the Potency entry in [7], in test [8], in test [9], in [10], in test [11] and in test [12] was “inactive” throughout. Also, the Potency result in test [13] is “inactive”. In addition, the Potency in [14] was 39.9 µM (active).
`COC(=O)/C=C\C(=O)OC`: the Potency result in test [1], in test [2], in test [3], in test [4], in [5] and in test [6] was “inactive” throughout. Besides, the Potency entry in test [7], in test [15], in [9], in test [10], in test [11] and in test [12] was “inactive” each time. For the same compound, the Potency entry in test [13], in test [17] and in test [14] was “inactive” throughout. Further, the compound was called inactive in [16].
Turning to `CCCCC(CC)COC(=O)c1ccc(C(=O)OCC(CC)CCCC)cc1` (stereo not given), the Potency result in [1], in test [2], in test [3], in test [4], in test [5] and in test [7] was “inactive” throughout. Besides, the Potency entry in test [15], in [8], in [9], in test [10], in test [11] and in test [12] was “inactive” in each case. Further, the Potency entry in test [13], in [17] and in test [14] was “inactive” throughout. Further, in test [16], the compound was classed as inactive.
Consider `CC(O)CNCC(C)O` (stereo not given), for which the Potency entry in test [1], in test [2], in test [3], in [4], in test [5] and in test [6] was “inactive” in each case. Also, the Potency result in test [7], in [9], in test [10], in test [11], in [12] and in [17] was “inactive” throughout. Also, the Potency in [13] is 61.5 µM (active) and inactive; in [14], 20.1 µM (active) and 71 µM (active).
Regarding `COc1ccc(N)c(OC)c1`, the Potency result in test [1], in [2], in [3], in test [4], in test [5] and in test [6] was “inactive” each time. The Potency result in test [7], in test [9], in [10], in test [11], in [12] and in test [13] was “inactive” each time. In addition, the Potency in test [17] was 1.53 µM (active) and 17.8 µM (active); in [14] it was 15.3 µM (active) and 35.6 µM (active).
In the case of `Cc1ccccc1C=O`, the Potency entry in test [1], in test [2], in test [3], in test [4], in [5] and in test [7] was “inactive” throughout. For the same compound, the Potency entry in test [15], in test [8], in test [9], in [10], in test [11] and in test [12] was “inactive” each time. For the same compound, the Potency entry in test [13], in test [17] and in test [14] was “inactive” throughout. Moreover, the compound was classed as inactive in [16].
